These results are taken from PubChem BioAssay.

Each structure is given as a SMILES string. Several values for one entry are separate records, joined by “and”; a condition that tells them apart may be missing. Equal values may be shown once. Some structures have more than one record in an assay (separate samples or runs), and their calls can disagree. Activity calls are given as the source filed them. How the calls were made is not given here.

This test in a line: modulators of glucocorticoid suppression of NF-kB, cell-based, luciferase, IL-1B stimulus, dexamethasone (AID 624486).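 On percent of negative control (+Dex): 100% = mean signal of vehicle control wells on the plate.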 The following applies: NF-kB luciferase reporter, IL-1B + dexamethasone, luminescence; percent of negative control (+Dex): actives lie on both sides, concentration not given here; z-score: measured here: IL-1B alone, no Dex.
For `Nc1c(C(=O)c2cccc(CCC3(O)CCCC3)c2)cnn1-c1ccc(F)cc1`, the percent of negative control (+Dex) is 105% (inactive) and the z-score was -0.24.

Regarding `Cc1cccc(Oc2nccc(-c3c(-c4ccc(F)cc4)ncn3C3CCNCC3)n2)c1C`, the percent of negative control (+Dex) was 104% (inactive) and the z-score came out at 0.6.

Consider `COc1cc2ncn(-c3cc(OCc4ccccc4C(F)(F)F)c(C(N)=O)s3)c2cc1OC`, for which the percent of negative control (+Dex) was 103% (inactive) and the z-score is -0.44.

`O=C1NC(=NCCc2ccc(Br)cc2)SC1=Cc1ccc2ncccc2c1`: the z-score is -0.18 and the percent of negative control (+Dex) is 99.5% (inactive).

Consider `Cn1cc(C2=C(c3cn(C)c4cc(C(=O)O)ccc34)C(=O)NC2=O)c2ccccc21`, for which the z-score was found to be 0.65 and the percent of negative control (+Dex) was 99% (inactive).

For `CCOc1ccccc1CCN=C1NC(=O)C(=Cc2ccc3ncccc3c2)S1`, the percent of negative control (+Dex) is 90% (inactive) and the z-score was -0.335.

Regarding `Cn1cc(C2=C(c3cn(CCCCN)c4ccccc34)C(=O)NC2=O)c2ccccc21`, the z-score is 0.945 and the percent of negative control (+Dex) was 98.5% (inactive).

In the case of `O=c1c(Oc2ccc(F)cc2F)cc2cnc(NC3CCOCC3)nc2n1C1CCS(=O)(=O)CC1`, the z-score is -0.26 and the percent of negative control (+Dex) was 97% (inactive).

`CC(C)(C)c1ccc(Oc2nccc(-c3c(-c4ccc(F)cc4)ncn3C3CCNCC3)n2)cc1`: the z-score came out at 0.75 and the percent of negative control (+Dex) is 106% (inactive).

As for `CC(CO)Nc1cc(-c2[nH]c3cccnc3c2-c2ccc(F)cc2)ccn1` (stereo not drawn), the z-score is -0.435 and the percent of negative control (+Dex) was 85.5% (inactive).

`Cn1cc(C2=C(c3cccc(Cl)c3)C(=O)NC2=O)c2ccccc21`: the z-score is 0.59 and the percent of negative control (+Dex) is 106% (inactive).

For `Cn1cc(C2=C(c3cn(C)c4ccc(OCc5ccccc5)cc34)C(=O)NC2=O)c2ccccc21`, the z-score was -0.035 and the percent of negative control (+Dex) was 101% (inactive).

Regarding `Cn1c(=O)c(Oc2ccccc2)cc2cnc(NC3CCOCC3)nc21`, the percent of negative control (+Dex) was 105% (inactive) and the z-score amounted to 1.03.

Regarding `Nc1c(C(=O)c2cccc(-c3cccnc3)c2)cnn1-c1ccc(F)cc1F`, the percent of negative control (+Dex) is 110% (inactive) and the z-score was 0.74.

As for `COc1cc2ncn(-c3cc(O[C@@H](C)c4ccccc4Cl)c(C(N)=O)s3)c2cc1OC`, the z-score worked out at 2.36 and the percent of negative control (+Dex) is 124% (inactive).

In the case of `N#CCn1c(=O)c(Oc2ccc(F)cc2F)cc2cnc(NC3CCOCC3)nc21`, the percent of negative control (+Dex) was 97% (inactive) and the z-score is -0.11.

Regarding `Cn1cc(C2=C(Sc3ccccc3)C(=O)NC2=O)c2ccccc21`, the z-score came to 0.02 and the percent of negative control (+Dex) is 99.5% (inactive).

With `COc1ccc(N2Cc3cnc(Nc4ccccc4)nc3N(C3CCC(O)C3)C2=O)cc1` (stereo not drawn), the percent of negative control (+Dex) was 67% (active) and the z-score was -1.67.

With `Cn1cc(C2=C(c3cccc(OCC(O)CO)c3)C(=O)NC2=O)c2ccccc21` (stereo not drawn), the z-score is -1.71 and 0.045; the percent of negative control (+Dex) was 136% (active) and 100% (inactive).

Take `COc1ccccc1C(=O)c1cnc(NC2CCN(S(C)(=O)=O)CC2)nc1N`: the z-score was -1.16 and the percent of negative control (+Dex) was 85% (inactive).

As for `Cn1cc(C2=C(NN3CCOCC3)C(=O)NC2=O)c2ccccc21`, the z-score turned out to be 0.61 and the percent of negative control (+Dex) was 101% (inactive).

For `CN1CC2Cc3c(C4=C(c5cn(C)c6ccccc56)C(=O)NC4=O)c4ccccc4n3CC2C1` (stereo not drawn), the percent of negative control (+Dex) is 98.5% (inactive); the z-score was -0.62 and -0.215.

In the case of `COc1ccccc1C1=C(Nc2ccccc2)C(=O)NC1=O`, the z-score is 0.775 and the percent of negative control (+Dex) was 102% (inactive).

Consider `CCCn1cc(C2=C(c3cn(C)c4ccccc34)C(=O)NC2=O)c2ccccc21`, for which the z-score turned out to be 0.09 and the percent of negative control (+Dex) is 102% (inactive).

Consider `O=C1NC(=O)C(c2ccccc2)=C1Nc1ccccc1`, for which the z-score is 0.395 and the percent of negative control (+Dex) is 99.5% (inactive).

On to `COc1cccc(C2=C(c3cn(C)c4ccccc34)C(=O)NC2=O)c1`, for which the percent of negative control (+Dex) was 110% (inactive) and the z-score was -0.735.

On to `COc1cc(Nc2ncc(-c3ccccc3)o2)cc(OC)c1OC`, for which the percent of negative control (+Dex) is 93.5% (inactive) and the z-score came out at 0.42.

On to `CC(C)Nc1ncc2cc(Oc3ccc(F)cc3F)c(=O)n(C)c2n1`, for which the percent of negative control (+Dex) is 95.5% (inactive) and the z-score was -0.005.

In the case of `CS(=O)(=O)CCc1cccc(C(=O)c2cnn(-c3ccc(F)cc3)c2N)c1`, the percent of negative control (+Dex) is 102% (inactive) and the z-score was 1.1.

As for `CS(=O)(=O)CCNCc1ccc(-c2ccc3ncnc(Nc4ccc(OCc5ccccc5)c(Cl)c4)c3c2)o1`, the z-score is -1.31 and the percent of negative control (+Dex) was 73.5% (inactive).

Take `COc1cccc(C2=C(c3cn(C)c4cccc(OC)c34)C(=O)NC2=O)c1`: the z-score amounted to 0.35 and the percent of negative control (+Dex) was 99% (inactive).

As for `O=C1NC(=NCCc2ccc(F)cc2)SC1=Cc1ccc2ncccc2c1`, the percent of negative control (+Dex) is 99.5% (inactive) and the z-score is 0.5.

Consider `COc1cc[nH]c1C=C1C(=O)Nc2ccc(F)c(C#CC3(O)CCNCC3)c21`, for which the percent of negative control (+Dex) is 108% (inactive) and the z-score was -2.18.

Turning to `COc1cccc(C2=C(c3c(C)n(C)c4ccccc34)C(=O)NC2=O)c1`, the percent of negative control (+Dex) is 91% (inactive) and the z-score was -0.5.

For `Cc1cccc2c(C3=C(c4cn(C)c5ccccc45)C(=O)NC3=O)cn(C)c12`, the percent of negative control (+Dex) was 98.5% (inactive) and the z-score is -1.08.

In the case of `CNc1ncc2cc(Oc3ccc(F)cc3F)c(=O)n(C)c2n1`, the percent of negative control (+Dex) is 94.5% (inactive) and the z-score turned out to be 1.49.

Regarding `O=C1NC(=O)C(=Cc2ccc3ncccc3c2)S1`, the z-score was 3.21 and the percent of negative control (+Dex) is 126% (active).

Regarding `CCc1c(C)nc2sc3c(N)ncnc3c2c1C`, the z-score was -4.42 and the percent of negative control (+Dex) is 53.5% (active).

With `CC(c1ccccc1)C(C(=O)Nc1ccc(I)cc1F)N1C(=O)NC(c2ccc(OCC(O)CO)cc2)C1=O` (stereo not drawn), the z-score was -3.5 and the percent of negative control (+Dex) is 55% (active).
